# Experimental data from PubChem BioAssay AID651703 (Broad Institute, 2012).
# Among all 1,200 compounds or so, about 970 (81%) were called active. So high a share suggests a set chosen from earlier hits. Only a sample is shown. Measured potencies and affinities stand elsewhere. Values without a mark were called inactive. How the calls were made is not given here.
# Biological target: Transforming acidic coiled-coil-containing protein 3 (Homo sapiens) (UniProt Q9Y6A5)
# Assay: ARNT/TACC3 interaction disruptors, potency, confirmation, biochemical, AlphaScreen, cherry-picked samples (AID 651703);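 further: TACC3 partner is the GST-tagged E629A mutant dimer; hits lower the signal meaning they disrupt ARNT binding to TACC3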
# Conditions: AlphaScreen His-ARNT PAS-B / GST-TACC3 binding, luminescence; series mostly up to 68 µM; activity change, negative = inhibition: at the top concentration
row,SMILES,"activity change, negative = inhibition [%]"
1,Clc1ccc(SCc2cc(N3CCOCC3)nc(-c3ccccn3)n2)cc1,-30.7
2,CCOc1cc(/C=N/Nc2ncc(C)c(=O)[nH]2)ccc1O,-8.82
3,O=C1C2CCCCN2C(=O)N1CCCCN1CCN(c2cccc(Br)c2)CC1 (stereo unspecified),-21.4
4,O=C(CCC(=O)c1cccs1)OCc1nnc(-c2ccccc2)o1,10.7
5,CCc1c(C)nc(Nc2nc(C)c3ccc(OC)cc3n2)[nH]c1=O,-7.31
6,CCN(C(=O)CSc1nccn1C)c1cccc2ccccc12,-6.72
7,COc1cc2c(cc1OC)C(Cc1ccccc1[N+](=O)[O-])=NCC2,-20.7
8,CCSc1nnc(NC(=O)C2CCCCC2C(=O)O)s1 (stereo unspecified),1.56
9,O=C(Nc1nnc(-c2ccccc2)s1)c1cc(-c2ccccc2)on1,-1.62
10,C[C@H]1CN([C@@H](C)CO)C(=O)Cc2cc(NC(=O)Nc3cccc4ccccc34)ccc2O[C@H]1CN(C)CC1CCCCC1,-36.3
11,C[C@H](CO)N1C[C@H](C)[C@@H](CN(C)C(=O)Nc2ccc3c(c2)OCO3)Oc2ccc(NC(=O)CCN3CCOCC3)cc2CC1=O,-7.87
12,C[C@@H]1CN([C@H](C)CO)C(=O)Cc2cc(NC(=O)Nc3cccc4ccccc34)ccc2O[C@@H]1CN(C)Cc1ccc(C(=O)O)cc1,-6.54
13,C[C@@H]1CN([C@@H](C)CO)C(=O)c2cc(NC(=O)C3CC3)ccc2O[C@H]1CN(C)C(=O)Nc1ccc(F)cc1,-7.79
14,CC(C)NC(=O)Nc1cccc2c1O[C@H](CN(C)C(=O)Nc1ccc(C(F)(F)F)cc1)[C@@H](C)CN([C@@H](C)CO)C2=O,-0.802
15,COCCCN=Cc1c(-c2ccccc2)[nH]n(-c2nc3ccccc3s2)c1=O,-37.7
16,COc1ccc(-c2[nH]ncc2/C=N\NC(=O)c2cccs2)cc1OC,-14
17,C#CCOc1ccc(OC)cc1C(c1c(C)[nH][nH]c1=O)c1c(C)[nH][nH]c1=O,-1.5
18,CCOc1ccc(Cl)cc1C(c1c(C)[nH][nH]c1=O)c1c(C)[nH][nH]c1=O,-2.73
19,CCCN(C)C[C@@H]1Oc2ncc(C#CCC(C)C)cc2C(=O)N([C@@H](C)CO)C[C@H]1C,-18.2
20,O=C(O)c1ccccc1-c1ccccc1C(=O)Nc1ccc2c(c1)[nH]c(=O)c1ccccc12,0.471
21,O=C(Nc1nc2ccccc2s1)c1cc(-c2ccccc2)on1,-1.55
22,Cc1onc(-c2c(Cl)cccc2Cl)c1C(=O)Nc1ccc(N2CCOCC2)cc1,-17.6
23,Cc1ccc(C(=O)Oc2ccc(/C=C3\C(=N)N4N=C(N5CCOCC5)SC4=NC3=O)cc2)cc1,-26.6

row,SMILES,"activity change, negative = inhibition [%]"
1,O=C1CCN(Cc2ccccc2)C=C1c1ccc(C(F)(F)F)cc1,-27.7
2,Cc1cccc(Oc2nc(-c3ccccn3)nc3ccccc23)c1,-28.3
3,Nc1cc2cccnc2cc1Cl,-23.6
4,O=C(C[C@H]1C=C[C@@H](NC(=O)Nc2ccc3c(c2)OCO3)[C@H](CO)O1)NCc1ccc(Cl)cc1,2.06
5,N#CC1=C(N)Oc2n[nH]c(-c3ccccn3)c2C1c1c(F)cccc1Cl (stereo unspecified),-16.6
6,CCN(CC)C(=O)[C@H]1C[C@H](CC(=O)NCc2ccc(OC)c(OC)c2)C(=O)N2CCc3c([nH]c4ccc(Cl)cc34)[C@]12C,-12.8
7,CN1CCN(S(=O)(=O)c2cccc(C(=O)Nc3sccc3C(N)=O)c2)CC1,-33.7
8,O=C(NCC1CCCCC1)c1cc(-c2ccccc2)on1,3.5
9,COC(=O)c1sc(N)c(C(=O)OC)c1Cn1ncc(Cl)c(Cl)c1=O,-12.5
10,Cc1ccccc1CNC(=O)c1cc(-c2ccccc2)on1,0.875
11,CC1=NN(c2ccccc2C)C(=O)C1,-6.86
12,COc1cc(NC(=O)C(=O)Nc2ccc3nc4n(c(=O)c3c2)CCCCC4)cc(OC)c1OC,-6.07
13,CN(C)c1ccc2c(c1)[C@@H]1C[C@@H](CC(=O)N3CCOCC3)O[C@@H](CO)[C@@H]1O2,-30.3
14,O=C(C[C@H]1C[C@H]2c3cc(NC(=O)NC4CCCCC4)ccc3O[C@H]2[C@H](CO)O1)NCc1ccccc1,-2.39
15,Clc1nssc1=Nc1nncs1,-30.4
16,COCCNC(=O)C[C@@H]1C[C@H]2c3cc(NC(=O)C4CCOCC4)ccc3O[C@H]2[C@H](CO)O1,-3.55
17,COc1ccccc1OCc1nc(C#N)c(NCCCn2ccnc2)o1,-42.8
18,Cc1c(CC(=O)NCCCCCC(=O)O)c(=O)oc2cc3occ(-c4ccccc4)c3cc12,-18.5
19,Cc1c(CCC(=O)O)c(=O)oc2c(C)c3occ(-c4ccc(Cl)cc4)c3cc12,-0.452
20,Cc1coc2c(C)c3oc(=O)c(CCC(=O)N[C@@H](C)C(=O)N[C@@H](Cc4ccccc4)C(=O)O)c(C)c3cc12,-4.24
21,COc1ccc(N(C(C)=O)c2nc3ccccc3[nH]2)cc1,-17.3
22,Cc1cc(C)n(S(=O)(=O)c2ccc(Cl)cc2)n1,-2.54
23,O=C(CCc1ccccc1)Nc1nnc(-c2ccccn2)o1,-16.8

row,SMILES,"activity change, negative = inhibition [%]"
1,CC(=O)Nc1ccc2nc3ccccc3nc2c1,-24.7
2,Cc1ccc(NC(=O)c2cc(-c3ccccc3)on2)cn1,1.4
3,Cc1ccc(C2CCN(C(=S)Nc3cccc(C)c3)C2)cc1 (stereo unspecified),-38.6
4,CCCNC(=O)Nc1ccc2c(c1)OC[C@H](C)N(C(=O)c1ccccc1F)C[C@@H](C)[C@@H](OC)CN(C)C2=O,-3.86
5,CO[C@H]1CN(C)C(=O)c2cc(NC(=O)NC3CCCCC3)ccc2OC[C@H](C)N(CC2CC2)C[C@@H]1C,-2.5
6,CO[C@@H]1CN(C)C(=O)c2cc(NC(=O)c3ccccc3)ccc2OC[C@@H](C)N(C(=O)C2CC2)C[C@H]1C,-6.51
7,O=C(Nc1ccc2ccccc2n1)c1cc(-c2ccccc2)on1,1.79
8,Cc1cccc(NC(=O)c2cc(-c3ccccc3)on2)n1,1.16
9,CN1/C(=N\O)c2cccc3cccc1c23,-39
10,O=C(C[C@@H]1C[C@@H]2c3cc(NC(=O)C4CCOCC4)ccc3O[C@@H]2[C@H](CO)O1)NCc1cccnc1,1.31
11,CC(C)NC(=O)N1[C@H](CO)[C@@H]2c3ccccc3NC[C@@H]21,-3.84
12,O=C(Nc1ncc(-c2ccccc2)o1)c1cc(-c2ccccc2)on1,-0.929
13,COC(=O)C[C@@H]1C[C@H]2c3cc(N(C)C)ccc3O[C@H]2[C@@H](CO)O1,-8.65
14,COc1ccc(OC)c(NC(=O)COC(=O)Cn2nnc(-c3ccccc3)n2)c1,2.95
15,COC(=O)c1[nH]c2cc(OC)c(OC)cc2c1NC(=O)Oc1ccccc1,-10.6
16,CC(C)NC(=O)N(C)C[C@H]1OCCCC[C@H](C)Oc2ccc(NC(=O)Cc3ccccc3)cc2C(=O)N([C@H](C)CO)C[C@H]1C,-6.01
17,C[C@H](CO)N1C[C@H](C)[C@H](CN(C)C(=O)Nc2cccc3ccccc23)OCCCC[C@H](C)Oc2ccc(NC(=O)CCCN(C)C)cc2C1=O,-30.4
18,C[C@@H]1CN([C@@H](C)CO)C(=O)c2cc(NC(=O)CCCN(C)C)ccc2O[C@@H](C)CCCCO[C@H]1CN(C)C(=O)Nc1cccc2ccccc12,-23.8
19,CC(C)NC(=O)Nc1ccc2c(c1)C(=O)N([C@@H](C)CO)C[C@H](C)[C@@H](CN(C)C)OCCCC[C@H](C)O2,-2.36
20,C[C@@H]1CN([C@@H](C)CO)C(=O)c2cc(NC(=O)C3CCCCC3)ccc2O[C@@H](C)CCCCO[C@@H]1CN(C)C(=O)NC1CCCCC1,-4.9
21,CC(C)NC(=O)Nc1ccc2c(c1)C(=O)N([C@H](C)CO)C[C@@H](C)[C@@H](CN(C)C(=O)Nc1ccccc1)OCCCC[C@@H](C)O2,-4.52
22,O=C(c1cc(-c2ccccc2)on1)N1CCC(N2CCCC2)CC1,1.23
23,O=C(Nc1nc(-c2ccccc2)cs1)c1cc(-c2ccccc2)on1,-1.03

row,SMILES,"activity change, negative = inhibition [%]"
1,COc1ccc(-c2cnc3c(c2)C(=O)N([C@@H](C)CO)C[C@H](C)[C@@H](CN(C)Cc2cccnc2)O3)cc1,-9.39
2,C[C@@H]1CN([C@H](C)CO)C(=O)c2cccc(NC(=O)c3ccncc3)c2O[C@@H]1CN(C)Cc1ccc(-c2ccccc2)cc1,-1.91
3,C[C@@H]1CN([C@H](C)CO)C(=O)c2cc(NS(C)(=O)=O)ccc2O[C@@H]1CN(C)S(=O)(=O)c1ccc(F)cc1,-13.1
4,CNC[C@@H]1Oc2c(NS(=O)(=O)c3cccs3)cccc2C(=O)N([C@@H](C)CO)C[C@H]1C,5.28
5,COc1ccc(S(=O)(=O)Nc2ccc3c(c2)C(=O)N([C@H](C)CO)C[C@H](C)[C@H](CN(C)S(=O)(=O)c2ccc(C)cc2)O3)cc1,-23.5
6,O=C(CN1CCCCCC1)Nc1ccccc1[N+](=O)[O-],-10.1
7,CCN(CC(=O)NCc1cccs1)CC(=O)Nc1cccc(S(N)(=O)=O)c1,-1.45
8,Cc1nnc(NC(=O)CSc2nnc(CNC(=O)c3ccc(S(=O)(=O)N(C)C)cc3)o2)s1,-6.23
9,Cc1c(CC(=O)NCC(=O)NCC(=O)O)c(=O)oc2cc3oc4c(c3cc12)CCCC4,-4.49
10,Cc1cc(F)ccc1NS(=O)(=O)c1cccc2nsnc12,-13.9
11,CC(=O)NC1=NC(=O)/C(=C/c2cn(C(C)=O)nc2-c2ccccc2)S1,-19.3
12,Cc1ccc(-c2nc(C)sc2CC(=O)NCc2ccco2)cc1,-20.4
13,Cc1cc(=O)n(-c2ccc(O)cc2)[nH]1,-19.3
14,O=C(NCC1CCCO1)c1onc(CSc2ccc(F)cc2)c1C(=O)O (stereo unspecified),-5.09
15,Cc1cc(C)c(S(=O)(=O)N2CCCC2=O)c(C)c1N(C)S(C)(=O)=O,-0.139
16,O=C(C[C@H]1C=C[C@@H](NC(=O)C2CC2)[C@@H](CO)O1)Nc1nccs1,-5.2
17,Cc1[nH]n2c(=O)c3c(nc2c1-c1ccccc1)CCC3,-7.76
18,COc1cc(/C=C2\S/C(=N/S(=O)(=O)c3ccccc3)NC2=O)c([N+](=O)[O-])cc1OC,-27.1
19,COc1ccc(Cc2nnc(N/N=C(\C)c3ccccc3)[nH]c2=O)cc1OC,-20.3
20,O=C(CSc1nnc(-c2ccccn2)o1)Nc1ccccc1C(F)(F)F,-35.2
21,CN1CCN(C(=O)c2cc(-c3ccccc3)on2)CC1,1.98
22,O=C(c1cc(-c2ccccc2)on1)N1CCc2cccnc21,-6.9
